Measurements as given in PMC8384837, “Expanding the binding specificity for RNA recognition by a PUF domain”.

How the values were obtained:
Assay in all cases: yeast three-hybrid, YBZ-1, SC-Leu-His + 0.5 mM 3-AT, 4 days
Settings in all cases: tags: N-Gal4 AD-HA kept; label: inside an RPR1-promoter hybrid RNA with tandem MS2 sites; ssRNA
PUM1 PUF domain R7-GSV = PUM1 PUF domain R7-GSV (Homo sapiens, UniProt Q14671 828-1176, S1079G;N1080S;E1083V)
Summary of the method: (§1)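 Repeat regions from input (SC-Leu) and selection (SC-Leu-His + 0.5 mM 3-AT) plates were PCR-amplified and Illumina-sequenced after four days of growth. The cells were strain YBZ-1 with a LexA–MS2 coat fusion and a HIS3 reporter, co-expressing Pumilio-1 PUF domain libraries and matching RNA elements from a centromeric plasmid. The interaction score is the log change in variant frequency from input to selection, taken in log2 with a pseudocount of 1 for absent variants.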

PUM1 PUF domain R7-QPG = PUM1 PUF domain R7-QPG (Homo sapiens, UniProt Q14671 828-1176, S1079Q;N1080P;E1083G)
Summary of the method: as §1

PUM1 PUF domain R3-KSR = PUM1 PUF domain R3-KSR (Homo sapiens, UniProt Q14671 828-1176, C935K;R936S;Q939R)
Summary of the method: as §1

PUM1 PUF domain R4-EFD = PUM1 PUF domain R4-EFD (Homo sapiens, UniProt Q14671 828-1176, N971E;H972F;Q975D)
Summary of the method: as §1

PUM1 PUF domain R5-KRY = PUM1 PUF domain R5-KRY (Homo sapiens, UniProt Q14671 828-1176, C1007K;Q1011Y)
Summary of the method: as §1

PUM1 PUF domain R5-GLR = PUM1 PUF domain R5-GLR (Homo sapiens, UniProt Q14671 828-1176, C1007G;R1008L;Q1011R)
Summary of the method: as §1

PUM1 PUF domain R5-RLT = PUM1 PUF domain R5-RLT (Homo sapiens, UniProt Q14671 828-1176, C1007R;R1008L;Q1011T)
Summary of the method: as §1

PUM1 PUF domain R5-FHC = PUM1 PUF domain R5-FHC (Homo sapiens, UniProt Q14671 828-1176, C1007F;R1008H;Q1011C)
Summary of the method: as §1

PUM1 PUF domain R1-KSV = PUM1 PUF domain R1-KSV (Homo sapiens, UniProt Q14671 828-1176, S863K;R864S;Q867V)
Summary of the method: as §1

PUM1 PUF domain R3-VWP = PUM1 PUF domain R3-VWP (Homo sapiens, UniProt Q14671 828-1176, C935V;R936W;Q939P)
Summary of the method: as §1

In the case of “GGCUAGAACUAGUGGAUCCCCCGGCGCCCGGCGGCUCGAGCCCGGGUAAGUUUAAAUAGUCUGCAUGCCGCCGGGCGCCAUGCCUGCAGGUCGACUCUAGAAAACAUG”, the binding signal (PUM1 PUF domain R7-GSV) is reported as 2.83 log2 enrichment (interaction score) and the binding signal (PUM1 PUF domain R7-QPG) is reported as 4.67 log2 enrichment (interaction score).

For “GGCUAGAACUAGUGGAUCCCCCGGCGCCCGGCGGCUCGAGCCCGGGUAAGUGUAAGUAGUCUGCAUGCCGCCGGGCGCCAUGCCUGCAGGUCGACUCUAGAAAACAUG”, the binding signal (PUM1 PUF domain R3-KSR) was 1.19 log2 enrichment (interaction score).

With “GGCUAGAACUAGUGGAUCCCCCGGCGCCCGGCGGCUCGAGCCCGGGUAAGUGUACAUAGUCUGCAUGCCGCCGGGCGCCAUGCCUGCAGGUCGACUCUAGAAAACAUG” the binding signal (PUM1 PUF domain R4-EFD) was 2.47 log2 enrichment (interaction score).

With “GGCUAGAACUAGUGGAUCCCCCGGCGCCCGGCGGCUCGAGCCCGGGUAAGUGUCAAUAGUCUGCAUGCCGCCGGGCGCCAUGCCUGCAGGUCGACUCUAGAAAACAUG” the binding signal (PUM1 PUF domain R5-KRY) was 4.04 log2 enrichment (interaction score), the binding signal (PUM1 PUF domain R5-GLR) was 2.62 log2 enrichment (interaction score) and the binding signal (PUM1 PUF domain R5-RLT) was 2.62 log2 enrichment (interaction score).

“GGCUAGAACUAGUGGAUCCCCCGGCGCCCGGCGGCUCGAGCCCGGGUAAGUGUUAAUAGUCUGCAUGCCGCCGGGCGCCAUGCCUGCAGGUCGACUCUAGAAAACAUG” was tested, and the binding signal (PUM1 PUF domain R5-FHC) was 4.26 log2 enrichment (interaction score).

In the case of “GGCUAGAACUAGUGGAUCCCCCGGCGCCCGGCGGCUCGAGCCCGGGUAAGUGUAAAUGGUCUGCAUGCCGCCGGGCGCCAUGCCUGCAGGUCGACUCUAGAAAACAUG”, the binding signal (PUM1 PUF domain R1-KSV) is reported as 1.55 log2 enrichment (interaction score).

“GGCUAGAACUAGUGGAUCCCCCGGCGCCCGGCGGCUCGAGCCCGGGUAAGUGUAAUUAGUCUGCAUGCCGCCGGGCGCCAUGCCUGCAGGUCGACUCUAGAAAACAUG” was tested, and the binding signal (PUM1 PUF domain R3-VWP) was 3.12 log2 enrichment (interaction score) and the binding signal (PUM1 PUF domain R3-KSR) was 4.1 log2 enrichment (interaction score).
